Measurements as given in the supplement of paper PMC4466140.

Experiments:
Test in all cases: SPOT peptide array binding signal intensity (averaged, normalized) (arbitrary units (background-subtracted, floor 0; scale differs between SH3 domains)); higher = stronger binding of the SH3 domain to the peptide
AgAbp1 = molecular target: AgAbp1
Summary of the method: (§1)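 Peptides were synthetic 15-mers on cellulose membranes, with every cysteine replaced by serine. They were incubated overnight at 4°C with GST-SH3 domains from four yeast species at 10 μg/ml in TBS-based blocking buffer. Binding signal, the replicate-averaged normalized and background-subtracted spot intensity, is in arbitrary units that differ between domains.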

AgBbc1 = molecular target: AgBbc1
Summary of the method: as §1

AgBem1-D1 = molecular target: AgBem1-D1
Summary of the method: as §1

AgBzz1-D1 = molecular target: AgBzz1-D1
Summary of the method: as §1

AgBzz1-D2 = molecular target: AgBzz1-D2
Summary of the method: as §1

AgCyk3 = molecular target: AgCyk3
Summary of the method: as §1

AgFus1 = molecular target: AgFus1
Summary of the method: as §1

AgHof1 = molecular target: AgHof1
Summary of the method: as §1

AgHse1 = molecular target: AgHse1
Summary of the method: as §1

AgLsb1 = molecular target: AgLsb1
Summary of the method: as §1

AgLsb4 = molecular target: AgLsb4
Summary of the method: as §1

AgMyo5 = molecular target: AgMyo5
Summary of the method: as §1

AgNbp2 = molecular target: AgNbp2
Summary of the method: as §1

AgRvs167 = molecular target: AgRvs167
Summary of the method: as §1

AgSho1 = molecular target: AgSho1
Summary of the method: as §1

AgSla1-D1-D2 = molecular target: AgSla1-D1-D2
Summary of the method: as §1

AgSla1-D3 = molecular target: AgSla1-D3
Summary of the method: as §1

CaAbp1-D1 = molecular target: CaAbp1-D1
Summary of the method: as §1

CaAbp1-D2 = molecular target: CaAbp1-D2
Summary of the method: as §1

CaBbc1 = molecular target: CaBbc1
Summary of the method: as §1

CaBem1-D1 = molecular target: CaBem1-D1
Summary of the method: as §1

CaBzz1-D1 = molecular target: CaBzz1-D1
Summary of the method: as §1

CaBzz1-D2 = molecular target: CaBzz1-D2
Summary of the method: as §1

CaCyk3 = molecular target: CaCyk3
Summary of the method: as §1

CaFus1 = molecular target: CaFus1
Summary of the method: as §1

CaHof1 = molecular target: CaHof1
Summary of the method: as §1

CaHse1 = molecular target: CaHse1
Summary of the method: as §1

CaLsb1 = molecular target: CaLsb1
Summary of the method: as §1

CaLsb4 = molecular target: CaLsb4
Summary of the method: as §1

CaMyo5 = molecular target: CaMyo5
Summary of the method: as §1

CaNbp2 = molecular target: CaNbp2
Summary of the method: as §1

CaRvs167 = molecular target: CaRvs167
Summary of the method: as §1

CaRvs167-3 = molecular target: CaRvs167-3
Summary of the method: as §1

CaSho1 = molecular target: CaSho1
Summary of the method: as §1

CaSla1-D1-D2 = molecular target: CaSla1-D1-D2
Summary of the method: as §1

CaSla1-D3 = molecular target: CaSla1-D3
Summary of the method: as §1

ScAbp1 = molecular target: ScAbp1
Summary of the method: as §1

ScBbc1 = molecular target: ScBbc1
Summary of the method: as §1

ScBem1-D1 = molecular target: ScBem1-D1
Summary of the method: as §1

ScBzz1-D1 = molecular target: ScBzz1-D1
Summary of the method: as §1

ScBzz1-D2 = molecular target: ScBzz1-D2
Summary of the method: as §1

ScCyk3 = molecular target: ScCyk3
Summary of the method: as §1

ScFus1 = molecular target: ScFus1
Summary of the method: as §1

ScHof1 = molecular target: ScHof1
Summary of the method: as §1

ScHse1 = molecular target: ScHse1
Summary of the method: as §1

ScLsb1 = molecular target: ScLsb1
Summary of the method: as §1

ScLsb2 = molecular target: ScLsb2
Summary of the method: as §1

ScLsb3 = molecular target: ScLsb3
Summary of the method: as §1

ScLsb4 = molecular target: ScLsb4
Summary of the method: as §1

ScMyo3 = molecular target: ScMyo3
Summary of the method: as §1

ScMyo5 = molecular target: ScMyo5
Summary of the method: as §1

ScNbp2 = molecular target: ScNbp2
Summary of the method: as §1

ScPex13 = molecular target: ScPex13
Summary of the method: as §1

ScRvs167 = molecular target: ScRvs167
Summary of the method: as §1

ScSho1 = molecular target: ScSho1
Summary of the method: as §1

ScSla1-D1-D2 = molecular target: ScSla1-D1-D2
Summary of the method: as §1

ScSla1-D3 = molecular target: ScSla1-D3
Summary of the method: as §1

SpAbp1-D1 = molecular target: SpAbp1-D1
Summary of the method: as §1

SpBbc1 = molecular target: SpBbc1
Summary of the method: as §1

SpBzz1-D1 = molecular target: SpBzz1-D1
Summary of the method: as §1

SpBzz1-D2 = molecular target: SpBzz1-D2
Summary of the method: as §1

SpCyk3 = molecular target: SpCyk3
Summary of the method: as §1

SpHof1 = molecular target: SpHof1
Summary of the method: as §1

SpHof1-2 = molecular target: SpHof1-2
Summary of the method: as §1

SpHof1-3 = molecular target: SpHof1-3
Summary of the method: as §1

SpHse1 = molecular target: SpHse1
Summary of the method: as §1

SpLsb1 = molecular target: SpLsb1
Summary of the method: as §1

SpLsb4 = molecular target: SpLsb4
Summary of the method: as §1

SpMyo1 = molecular target: SpMyo1
Summary of the method: as §1

SpNbp2 = molecular target: SpNbp2
Summary of the method: as §1

SpPex13 = molecular target: SpPex13
Summary of the method: as §1

SpRvs167 = molecular target: SpRvs167
Summary of the method: as §1

SpSla1-D1-D2 = molecular target: SpSla1-D1-D2
Summary of the method: as §1

SpSla1-D3 = molecular target: SpSla1-D3
Summary of the method: as §1

Binder: GDHPKGPPPPPPPPD
- SPOT peptide array binding signal intensity (AgAbp1): ≤ 0
- SPOT peptide array binding signal intensity (AgBbc1): ≤ 0
- SPOT peptide array binding signal intensity (AgBem1-D1): ≤ 0
- SPOT peptide array binding signal intensity (AgBzz1-D1): 440
- SPOT peptide array binding signal intensity (AgBzz1-D2): 43
- SPOT peptide array binding signal intensity (AgCyk3): ≤ 0
- SPOT peptide array binding signal intensity (AgFus1): 3
- SPOT peptide array binding signal intensity (AgHof1): ≤ 0
- SPOT peptide array binding signal intensity (AgHse1): ≤ 0
- SPOT peptide array binding signal intensity (AgLsb1): ≤ 0
- SPOT peptide array binding signal intensity (AgLsb4): ≤ 0
- SPOT peptide array binding signal intensity (AgMyo5): 1010
- SPOT peptide array binding signal intensity (AgNbp2): 3
- SPOT peptide array binding signal intensity (AgRvs167): ≤ 0
- SPOT peptide array binding signal intensity (AgSho1): 3
- SPOT peptide array binding signal intensity (AgSla1-D1-D2): ≤ 0
- SPOT peptide array binding signal intensity (AgSla1-D3): 699
- SPOT peptide array binding signal intensity (CaAbp1-D1): ≤ 0
- SPOT peptide array binding signal intensity (CaAbp1-D2): ≤ 0
- SPOT peptide array binding signal intensity (CaBbc1): ≤ 0
- SPOT peptide array binding signal intensity (CaBem1-D1): ≤ 0
- SPOT peptide array binding signal intensity (CaBzz1-D1): 2370
- SPOT peptide array binding signal intensity (CaBzz1-D2): 1470
- SPOT peptide array binding signal intensity (CaCyk3): 4
- SPOT peptide array binding signal intensity (CaFus1): 19
- SPOT peptide array binding signal intensity (CaHof1): ≤ 0
- SPOT peptide array binding signal intensity (CaHse1): 3.5
- SPOT peptide array binding signal intensity (CaLsb1): ≤ 0
- SPOT peptide array binding signal intensity (CaLsb4): ≤ 0
- SPOT peptide array binding signal intensity (CaMyo5): 34
- SPOT peptide array binding signal intensity (CaNbp2): ≤ 0
- SPOT peptide array binding signal intensity (CaRvs167): 0.333
- SPOT peptide array binding signal intensity (CaRvs167-3): 1
- SPOT peptide array binding signal intensity (CaSho1): ≤ 0
- SPOT peptide array binding signal intensity (CaSla1-D1-D2): ≤ 0
- SPOT peptide array binding signal intensity (CaSla1-D3): ≤ 0
- SPOT peptide array binding signal intensity (ScAbp1): ≤ 0
- SPOT peptide array binding signal intensity (ScBbc1): ≤ 0
- SPOT peptide array binding signal intensity (ScBem1-D1): ≤ 0
- SPOT peptide array binding signal intensity (ScBzz1-D1): 1030
- SPOT peptide array binding signal intensity (ScBzz1-D2): ≤ 0
- SPOT peptide array binding signal intensity (ScCyk3): ≤ 0
- SPOT peptide array binding signal intensity (ScFus1): ≤ 0
- SPOT peptide array binding signal intensity (ScHof1): ≤ 0
- SPOT peptide array binding signal intensity (ScHse1): 16
- SPOT peptide array binding signal intensity (ScLsb1): ≤ 0
- SPOT peptide array binding signal intensity (ScLsb2): ≤ 0
- SPOT peptide array binding signal intensity (ScLsb3): ≤ 0
- SPOT peptide array binding signal intensity (ScLsb4): ≤ 0
- SPOT peptide array binding signal intensity (ScMyo3): 1170
- SPOT peptide array binding signal intensity (ScMyo5): 1020
- SPOT peptide array binding signal intensity (ScNbp2): 3
- SPOT peptide array binding signal intensity (ScPex13): 7.63e-06
- SPOT peptide array binding signal intensity (ScRvs167): ≤ 0
- SPOT peptide array binding signal intensity (ScSho1): ≤ 0
- SPOT peptide array binding signal intensity (ScSla1-D1-D2): ≤ 0
- SPOT peptide array binding signal intensity (ScSla1-D3): ≤ 0
- SPOT peptide array binding signal intensity (SpAbp1-D1): ≤ 0
- SPOT peptide array binding signal intensity (SpBbc1): ≤ 0
- SPOT peptide array binding signal intensity (SpBzz1-D1): 67
- SPOT peptide array binding signal intensity (SpBzz1-D2): 2
- SPOT peptide array binding signal intensity (SpCyk3): ≤ 0
- SPOT peptide array binding signal intensity (SpHof1): ≤ 0
- SPOT peptide array binding signal intensity (SpHof1-2): ≤ 0
- SPOT peptide array binding signal intensity (SpHof1-3): ≤ 0
- SPOT peptide array binding signal intensity (SpHse1): 1
- SPOT peptide array binding signal intensity (SpLsb1): ≤ 0
- SPOT peptide array binding signal intensity (SpLsb4): ≤ 0
- SPOT peptide array binding signal intensity (SpMyo1): 1570
- SPOT peptide array binding signal intensity (SpNbp2): 18.5
- SPOT peptide array binding signal intensity (SpPex13): ≤ 0
- SPOT peptide array binding signal intensity (SpRvs167): ≤ 0
- SPOT peptide array binding signal intensity (SpSla1-D1-D2): ≤ 0
- SPOT peptide array binding signal intensity (SpSla1-D3): ≤ 0
